Screening data as filed in PubChem.
Sampled rows, rich in hits. Any-hit rate of the full collection: about 0.36%.
IMPase cell inh = qHTS Assay for Identifying the Cell-Membrane Permeable IMPase Inhibitors | Inositol monophosphatase 1 (Rattus norvegicus), P97697 | CHO-M1 cells, IP1 accumulation, HTRF TR-FRET ratio | inhibition (IP1 accumulation), % at 46.1 µM | 120,000 tested, under 10 active | AID 901, 2007; active means well fitted curve in the direction sought with a large enough effect in the signal ratio, not every such curve was filed as active; inconclusive means small, poorly fitted or top-dose-only effect, or a change in a side signal; inactive means no such curve, though single readings can be large or run the other way; the % refers to the signal ratio;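 further: cells stimulated with carbachol in lithium chloride buffer; plate controls were DMSO basal wells for no effect and reference inhibitor wells for full effect; higher means more IMPase inhibition seen as more IP1 and lower FRET ratio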
Target sequence (P97697 whole entry, looked up): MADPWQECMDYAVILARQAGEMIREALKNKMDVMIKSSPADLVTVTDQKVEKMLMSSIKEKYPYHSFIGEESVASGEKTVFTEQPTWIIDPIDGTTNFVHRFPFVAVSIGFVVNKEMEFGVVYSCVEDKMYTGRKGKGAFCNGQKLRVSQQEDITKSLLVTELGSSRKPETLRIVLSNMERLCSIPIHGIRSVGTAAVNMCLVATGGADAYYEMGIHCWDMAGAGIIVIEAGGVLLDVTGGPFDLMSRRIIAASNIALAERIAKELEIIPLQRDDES
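Seeded CHO-M1 cells were dosed with compound at up to 46 uM, stimulated with carbachol for 30 min, then lysed in IP-One detection reagents. Higher IP1 lowers the TR-FRET signal.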
IMPase Li inh = qHTS Assay for Identifying the Cell-Membrane Permeable IMPase Inhibitors: Potentiation with Lithium; 0.35% of 210,000 active; CHO-M1 cells, IP1 TR-FRET (IP-One), carbachol + lithium; AID 1457, 2008; Potency, µM (highest dose often 59.4 µM), without a hit: at the highest dose activity, negative = IMPase inhibition, most hits filed as inhibitors; active means well fitted inhibition curve with a large enough effect; inconclusive means small, poorly fitted or top-dose-only effect; inactive means no such curve, though single readings can be large or run the other way;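 further: IP1 builds up when IMPase is blocked and the TR-FRET signal falls; potency means the concentration at half of the fitted maximal effect; plate controls were basal vehicle for no effect and high inhibitor control for full effect; nearly all actives have a fitted effect of over 50% in size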
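Steps: plate 2000 CHO-M1 cells per well and culture 16–30 h; add compound and lithium; incubate 30 min, 37C; add d2-IP1 tracer and Eu cryptate anti-IP1 antibody in lysis buffer; read after 10 min at room temperature.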
* hit, by the source's call; ? = inconclusive; · = no result shown; ! = not active in a repeat; [ ] = another dose, or the depositor's remark.

SMILES | IMPase cell inh | IMPase Li inh
Cc1ccccc1N1C(=O)CC(Sc2nnc(-c3ccccc3)o2)C1=O (centres undefined) | ? | 10µM*
O=C(C1=C(O)C(=O)N(CCc2ccccc2)C1c1cccnc1)c1ccco1 (centres undefined) | ? | 4.47µM*
COC(=O)C(Sc1nc(C)cc(C)c1C#N)c1ccccc1 (centres undefined) | 12.4 | 7.6%[38.3 µM]
Cc1cccc(NC(=O)c2cc3c([nH]c4ccccc43)c(C)n2)c1C | 3.0 | -1.8%
COc1cccc2cc(C(=O)NCc3ccco3)c(=O)oc12 | · | 11.2µM*
COc1ccc(OC)c(NC(=O)CNC(=O)Cn2c(C)cc3ccccc3c2=O)c1 | -1.5 | 15.0%[38.3 µM]
COc1ccc(-c2nnc(COc3ccc4ccccc4c3)o2)cc1OC | 8.0 | 46.8%[38.3 µM]
COc1cccc([C@@H]2Oc3ccc(Br)cc3C[C@H]2OC(=O)NS(=O)(=O)c2ccc(C)cc2)c1 | · | 6.5%
CCC(=O)NC1CCc2cccc(OC)c2C1 (centres undefined) | · | -6.1%
S=c1[nH]nc(-c2cccc(Cl)c2)n1Cc1ccccc1 | · | -5.3%
N#CC(=C(/N)Sc1ccccc1N)/C(C#N)=C(\N)Sc1ccccc1N | · | -3.9%
O=C(CCC(=O)Nc1nnc(C2CCCCC2)s1)NCc1cccs1 | 0.1 | 14.1µM*
O=c1c(O)c(-c2ccc(O)c(O)c2)oc2cc(O)ccc12 | -21.3 | 11.2µM*!
S=c1nc(SCc2ccccc2)[nH]c2ccccc12 | · | 14.1µM*
Cc1ccccc1C(=O)NC(CC(C)C)C(=O)OCc1cc(=O)n2cc(Br)ccc2n1 (centres undefined) | -2.7 | -18.2%
C=C(C)C(=O)Nc1nnc(-c2ccccc2C)s1 | · | 22.0%
CC1(OC(=O)c2ccc(Cl)nc2)C(=O)C=c2cc(-c3ccsc3)ncc2=C1OC(=O)C1CCCC1 (centres undefined) | · | 8.1%
N#Cc1cc(-c2ccccc2)cnc1Sc1ccc(Cl)cc1 | 2.5 | 0.7%[38.3 µM]
O=C(Cn1cnc2sc(-c3ccccc3)cc2c1=O)NCc1ccccc1 | -0.4 | -21.8%[38.3 µM]
Cc1nn(-c2ccc(Cl)cc2)c2sc(C(=O)c3c(N)n(C)c(=O)n(C)c3=O)cc12 | -1.8 | 12.6µM*
O=C(c1cnccn1)N1CCC2(CC1)CN(c1ccccn1)C2 | · | 7.8%
COc1cc2c(cc1OC)C(C(C(=O)N(CCc1ccc(OC)c(OC)c1OC)CCc1ccc(OC)c(OC)c1OC)c1ccccc1)=NCC2 (centres undefined) | · | 12.2%
CCCCCC(=O)Nc1cc2[nH]c(=O)cc(COC)c2cc1C | 4.7 | 11.2µM*
COc1ccc(-c2csc(C3=C(O)CN(Cc4ccc(Cl)cc4)C3=N)n2)cc1OC | -0.6 | 27.5%[38.3 µM]
CCOc1ccc(Br)cc1C(=O)Nc1ccc(C(=O)NCC(C)C)cc1 | · | 10µM*
SMILES | IMPase cell inh | IMPase Li inh
COc1ncc2nc(-c3ccccc3)c(=O)n(CCc3ccccc3)c2n1 | · | 5.9%
O=C(O)[C@H](C1NCCS1)N1C(=O)c2ccccc2C1=O (some centres undefined) | · | 2.3%
CCNc1ncc2nc(-c3ccc(Cl)cc3)c(=O)n(C[C@H]3CCCO3)c2n1 | · | 10µM*
COc1cccc2c(=O)n(CC(=O)Nc3cccc(F)c3)ccc12 | -22.9 | 14.1µM*
C[N+]1(Cc2ccccc2)CCC(C(=O)OCC2CCCC2)CC1 (centres undefined) | · | 23.5%
COc1cccc(NC(=O)CSc2ncnc3c2oc2ccccc23)c1 | ? | 11.2µM*
CCc1nnc(NC(=O)CSc2nc3cc4c(cc3cc2CC)OCCO4)s1 | 6.4[1.84 µM] | -20.5%[38.3 µM]
COc1ccc(C2C(C(C)=O)=C(O)C(=O)N2c2cccnc2)cc1OC (centres undefined) | -4.7 | 24.0%[38.3 µM]
COC(=O)CSc1nc2cc3c(cc2cc1C)OCO3 | · | 6.7%
Cc1cnc(CNc2ncncc2-c2ccccc2CN(C)C)cn1 | · | 20.4%
COc1ccc(OC)c(-c2nnc(NC(=O)C(C)Sc3nncn3C)s2)c1 (centres undefined) | -2.0 | 16.2%[38.3 µM]
COc1ccc(Cl)cc1NC(=O)CSc1ncnc2c1oc1ccccc12 | · | -7.3%
O=c1oc2c(CN3CCOCC3)c(O)c(Cl)cc2c2c1CCC2 | -9.4 | ?
CCOC(=O)c1[nH]c(C)c(C(=O)Nc2cc(OC)ccc2OC)c1C | 1.1 | -10.1%[38.3 µM]
CCNc1ncc2nc(-c3cccs3)c(=O)n(C[C@H]3CCCO3)c2n1 | · | -15.1%
COc1ccc(OCC(=O)Nc2cc(-c3nn(C)c(=O)c4ccccc34)ccc2OC)cc1 | 7.9 | 7.94µM*
Cc1ccc2nc(NC(=O)c3ccco3)sc2c1 | -1.0 | -7.9%[38.3 µM]
CN(C)c1ncc2nc(-c3ccc(F)cc3)c(=O)n(CCc3ccccc3)c2n1 | · | 10µM*
CC(C)[C@H](NC(=O)c1ccccc1Cl)C(=O)OCc1cc(=O)n2cc(Br)ccc2n1 | · | 11.2µM*
Nc1c(C(=O)Nc2ccc(Br)cc2)sc2nc(-c3ccco3)ccc12 | ? | 11.2µM*
O=C(Nc1ccc2oc(-c3cccnc3)nc2c1)c1ccc(-c2cccc(OC(F)(F)F)c2)o1 | -14.6 | ·
COc1cccc2cc(C(=O)NCc3ccco3)c(=Nc3ccc(C(=O)O)cc3)oc12 | -3.4 | 32.2%[38.3 µM]
N#Cc1c(C(F)(F)F)cc(-c2cccs2)nc1SCC(=O)Nc1ccc(Cl)cc1 | -0.5 | ·
O=C(Cn1cnc2c(cnn2-c2ccc(Cl)cc2)c1=O)NCCc1ccccc1 | 0.2 | 12.6µM*
Cc1ccc(-c2nc(=S)c3c(n2Cc2ccco2)CCCC3)cc1 | 0.4 | ?
SMILES | IMPase cell inh | IMPase Li inh
O=c1c(-c2ccccc2)nc2cnc(N3CCNCC3)nc2n1C1CC1 | · | -10.4%
Cc1ccc(CN=Cc2[nH]c3ccc(Br)c(Cl)c3c2O)cc1 | -12.1 | 8.91µM*
CCOC(=O)CC(=O)CSc1ncnc2c1oc1ccccc12 | ? | 8.91µM*
CCNc1ncc2nc(-c3ccccc3)c(=O)n(CCc3ccccc3)c2n1 | · | -27.5%
COc1ccc(C(=O)N2CCN(C(=O)COc3ccc(Br)cc3)CC2)cc1OC | 1.6 | ·
NC1C(O)OC(CO)[C@@H](O)[C@@H]1O[C@H]1O[C@@H](C(=O)O)C(O)C(O)C1O (some centres undefined) | · | -2.1%
Cc1ccccc1-c1cc(NCCN2CCOCC2)ncn1 | · | 3.3%
COc1ccc(-n2cc(-c3ccc(Br)cc3)[nH]c2=S)cc1 | · | 11.2µM*
CC(C)(C)n1ncc2c(=O)n(CC(=O)NCCc3ccccc3)cnc21 | 12.4 | -1.1%
Cc1cccc(-c2nc3cc(NC(=O)c4ccc(OCC(C)C)cc4)ccc3o2)c1 | -7.0 | ·
Cc1cc2cc3c(cc2nc1SCC(=O)Nc1nc(C)c(C)s1)OCO3 | ? | 8.91µM*
C=CCN1c2ccccc2[C@]23C[C@@H](C(=O)OC)N(S(=O)(=O)c4c(C)noc4C)C2=NC(C(=O)OC)=C(C(=O)OC)[C@H]13 | · | 3.0%
Cc1cc(C(N)=O)c2cc(Br)ccc2n1 | -7.6 | 10.7%[38.3 µM]
CN[C@]1(C)[C@H]2CC[C@@H](C2)C1(C)C | 3.8[20.6 µM] | 3.3%
